The results in this text go back to PubChem BioAssay AID463190 (Sanford-Burnham Center for Chemical Genomics, 2010).

Among all 330,000 compounds or so, about 7,300 (2.2%) were called active. The list comes from a sample in which actives are over-represented; it also holds similar structures and randomly drawn compounds. Unmarked numbers belong to inactive results.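 How the source made its calls: active means inhibition of at least 40%; inactive means the rest.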

The nature of the assay: growth inhibitors of tim10-1 mutant yeast, primary screen, luminescence, uHTS (AID 463190).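 Further: mutant grown at 25 °C; 0% = DMSO wells with yeast and 100% = wells holding no yeast.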 The conditions noted are these: S. cerevisiae tim10-1 ts strain growth, BacTiter-Glo, 24 h; at 20 µM; stronger effect = higher value.
For the compound `CCNC(=S)N1CCN(CCN=CC2=C(O)CC(C)(C)CC2=O)CC1`, the inhibition was -11.3%.
As for `CCc1ccc(OCC(=O)NCC(c2ccc(Cl)cc2)N2CCCCC2)cc1` (stereo not drawn), the inhibition was 34.1%.
Then `CCCCCCSc1nsc(N)n1`, with 26.2%.
Then `Cc1cc(OCCCC(=O)NCCN2C(=O)S/C(=C\c3cccnc3)C2=O)ccc1Cl`, with 19.9%; and `O=C(O)CCCCCCCCc1cn(CN2C(=O)c3ccccc3C2=O)nn1`, with -13.2%.
With `COc1ccc(C(=O)OCC(=O)c2ccc(Cl)s2)c(OC)c1OC` the figure was 6.36%; with `C[n+]1ccccc1C1CCCC/C1=N\Nc1ccc([N+](=O)[O-])cc1[N+](=O)[O-]` (stereo not drawn), 28%; with `Cn1c(CCCOc2ccc(Cl)cc2Cl)n[nH]c1=S`, 47.8% (active).
`O=S(=O)(c1cccs1)N1CCN(CCOc2ccccc2)CC1`: the inhibition was 8.64%.
With `C=CS(=O)c1sc(Cl)c(N2CCOCC2)c1[N+](=O)[O-]` (stereo not drawn), the inhibition was 79.3% (active).
With `COc1ccc(CCOC(=O)CNC(=O)c2ccc(Cl)cc2Cl)cc1` the figure was 18.1%.
With `c1ccc2c(c1)CCc1snnc1-2` the figure was -9.47%; with `CN1CCN(S(=O)(=O)c2ccc(N3CCN(S(=O)(=O)c4cccs4)CC3)nc2)CC1`, -3.27%.
Then `O=C(NC1CCCC1)c1cc(-c2ccccc2)on1`, with -21.5%; and `Cc1cccc(NC(=O)c2cc([N+](=O)[O-])ccc2N2CCN(C)CC2)c1`, with 10%; and `Cc1ccc(NC(=O)CSc2cccc3cccnc23)c(C)c1`, with 25.4%.
As to `Cc1ccc(S(=O)(=O)N2CCN(C(=O)CSc3cc(C)ccc3C)CC2)c(C)c1`, the inhibition is 23.1%.
As to `CC(=O)N1N=C(c2ccccc2)OC1c1cccnc1` (stereo not drawn), the inhibition was 7.21%.
With `CN(C)N1C(N)=C(C#N)C(c2ccc(Br)cc2)C2=C1CCCC2=O` (stereo not drawn) the figure was 43.6% (active); with `Cc1ccnc(NC(=O)Cn2ccc([N+](=O)[O-])n2)c1`, 14.6%.
As for `CCCCCCCNC(=O)C1(CC2CC(c3cccc(Br)c3)=NO2)CCN(C(=O)c2cc(OCC)c(OCC)c(OCC)c2)CC1` (stereo not drawn), the inhibition is -4.27%.
For `O=C(CNC(=O)c1cccs1)N/N=C/c1cccc(Br)c1`, the inhibition is 22%.
With `Cn1c(=O)[nH]c(=O)c2c1nc(N1CCN(C(c3ccccc3)c3ccccc3)CC1)n2CCO` the figure was 10.4%; with `Cc1ccc(-c2csc(NC(=O)Cn3[nH]c(=O)c4ccccc4c3=O)n2)cc1`, 31.6%; with `CN(CC(=O)Nc1c(Cl)cccc1Cl)C(=O)c1ccncc1`, 1.02%.
Then `Cc1ccc2nc(N3CCN(C(=O)c4ccco4)CC3)sc2c1`, with 6.64%; and `c1ccc(-c2cc(-c3ccccc3)[nH]n2)cc1`, with 7%.
With `O=C1/C(=C\c2ccccc2Cl)SC(=S)N1CCC(=O)N1CCCc2ccccc21` the figure was 41.3% (active); with `CCN(CC)c1ccc(C2C3CCCCC3(O)CCN2CC(=O)Nc2ccccc2)cc1` (stereo not drawn), -17.2%.
Take `Cc1onc(C(=O)NCc2ccc(F)cc2)c1[N+](=O)[O-]`: the inhibition was 5.1%.
With `S=C(NCCCc1ccccc1)Nc1ccc(Br)cc1` the figure was 64.1% (active); with `Cc1nn(-c2ccccc2)c2sc(C(=O)N(Cc3ccco3)C(C)C(=O)NC(C)(C)C)cc12` (stereo not drawn), 14.2%.
With `Cc1ccc(S(=O)(=O)/N=C(/Nc2ccccn2)c2ccc(Cl)cc2)cc1` the figure was 19.5%; with `Nc1nc(CC(=O)CSc2ccc(Cl)cc2)nc(Nc2ccc(F)cc2)n1`, 1.48%; with `S=C(NCc1ccco1)NCc1ccccc1Cl`, 28.9%.
With `COC(=O)c1ccc(NC(=O)c2ccccc2NS(=O)(=O)c2ccccc2)cc1` the figure was 40.3% (active).
In the case of `Cc1cccc(NC(=S)NC23CN4CN(CN(C4)C2)C3)c1`, the inhibition is 10%.
Then `CCOC(=O)C1=C(CSc2nccn2C)NC(=O)NC1c1ccc(OC)cc1` (stereo not drawn), with 15.6%; and `CC(C)(C)CN1CCNC(=O)C1CC(=O)NC1Cc2ccccc2C1` (stereo not drawn), with 16.6%; and `O=C(NCCc1ccccc1)C1CCC(Cn2c(=O)c3ccccc3n(Cc3cccnc3)c2=O)CC1` (stereo not drawn), with 15.4%.
Then `Cc1ccc(-c2ccc(=O)n(CC(=O)NCCCN3CCCCC3)n2)cc1`, with -3.38%.
With `CCOC(=O)c1c(N)nn(C(=O)c2ccccc2)c1-c1ccccc1` the figure was 41.5% (active); with `COC(=O)[C@H](C(C)C)n1c(C)c(C(C)=O)c(C(C)=O)c1C`, 0.67%.
As to `COc1ccccc1CSc1ncc(-c2ccc([N+](=O)[O-])cc2)[nH]1`, the inhibition is 44.7% (active).
Then `O=C(CSc1nnc(-c2cccs2)n1Cc1ccco1)c1ccc2c(c1)OCO2`, with -3.98%; and `O=C(Nc1ccc(Cl)c(Cl)c1)c1ccccc1NC(=O)C1CC=CCC1C(=O)O` (stereo not drawn), with 14.6%.
Regarding `CCOC(=O)Cn1c(O)c(N=NC(=O)CNC(=O)Cc2ccccc2)c2ccccc21`, the inhibition was -11.5%.
Take `Cc1ccccc1OCC(=O)Nc1ccc(N2CCN(C(=O)C(C)C)CC2)c(Cl)c1`: the inhibition is 63.3% (active).
Regarding `Cc1ccc2c(c1)N(CCCC(=O)NCc1cccnc1)C(=O)CO2`, the inhibition was -19.6%.
Then `COc1ccc2[nH]c(C(=O)N/N=C/c3cc(OC)c(OC)c(OC)c3)cc2c1`, with 20.1%.
As for `COc1ccc(N2CCN(C(=O)CCNC(=O)c3ccc(Br)cc3)CC2)cc1`, the inhibition is 12.6%.
Then `Cc1cc(C)c(NC(=O)CN2C(=O)NC(Cc3ccccc3)C2=O)c(C)c1` (stereo not drawn), with -9.44%; and `CCOc1ccc(C2/C(=C(/O)c3ccc4c(c3)CC(C)O4)C(=O)C(=O)N2CCCn2ccnc2)cc1` (stereo not drawn), with -3.88%.
With `Clc1ccc(Nc2ccc3ccccc3n2)cc1` the figure was 54.1% (active); with `Cc1ccc(/C=N/NC(=O)c2cc3ccccc3cc2O)o1`, 15.5%.
With `Cc1cc(SCc2c(F)cccc2Cl)nc(=O)[nH]1` the figure was 6.52%.
For the compound `O=C(Nc1ccccc1)/C(=C\c1ccco1)NC(=O)c1ccco1`, the inhibition was 23.3%.
`Cc1ccc(/C=C/C(=O)O)cc1S(=O)(=O)N1CCC(Cc2ccccc2)CC1`: the inhibition is -0.486%.

As a reminder, the inhibition is the change of the read-out against control, counted positive when it falls.
